# Experimental data from PubChem BioAssay (NCI).
# The panel holds about 83,000 compounds, 20% with a hit somewhere; the sample as a whole holds those more often.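 Treatment: one concentration, 48 hours, 96-well format. Scoring: percent growth, with anything below 10 considered active.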 A number with no mark means an inactive call. Active and inactive are the calls of the source.
# How the values were obtained:
# Assay in all cases: NCI-60 one-dose screen, 48 h (100 = growth as untreated, 0 = no growth, -100 = all killed)
# Conditions in all cases: 10 µM unless noted
# [1] = test system: DU-145 prostate
# [2] = test system: K-562 leukemia
# [3] = test system: MALME-3M melanoma
# [4] = test system: MDA-MB-231 breast
# [5] = test system: RXF 393 renal
# [6] = test system: SF-268 CNS
# [7] = test system: SF-295 CNS
# [8] = test system: SF-539 CNS
# [9] = test system: UACC-257 melanoma
# [10] = test system: M14 melanoma
# [11] = test system: HCT-15 colon
# [12] = test system: HT29 colon
# [13] = test system: SNB-75 CNS
# [14] = test system: SNB-19 CNS
# [15] = test system: U251 CNS
# [16] = test system: PC-3 prostate
# [17] = test system: SK-MEL-5 melanoma
# [18] = test system: UACC-62 melanoma
# [19] = test system: LOX IMVI melanoma
# [20] = test system: SK-MEL-28 melanoma
SMILES,growth [1],growth [2],growth [3],growth [4],growth [5],growth [6],growth [7],growth [8],growth [9],growth [10],growth [11],growth [12],growth [13],growth [14],growth [15],growth [16],growth [17],growth [18],growth [19],growth [20]
CC1=C(SCCC(=O)OC(C[Se]C2=C(C)C(=O)c3ccccc3C2=O)C(=O)NC(C)(C)C)C(=O)c2ccccc2C1=O (stereo not given),-99% (active),7.31% (active),-74.9% (active),-58% (active),-89.1% (active),-96.2% (active),-30.9% (active),-99.8% (active),-88.1% (active),-84.1% (active),1.48% (active),-5.09% (active),-95.9% (active),-92.6% (active),-69% (active),-64% (active),-99.4% (active),-91.2% (active),-52.2% (active),-96% (active)
CCOC(=O)c1cnn2c3ccccc3n(S(=O)(=O)c3ccc(OC)cc3)c12,14.8%,11.2%,60.7%,10.2%,-6.6% (active),44.7%,14.1%,-3.57% (active),80.1%,25.3%,13%,11.6%,61.3%,27.5%,26.3%,35.7%,-15% (active),25.7%,18.7%,57.9%
CNC(=O)c1cc(-n2ccc3cc(NC(=O)c4ccc(N5CCOCC5)c(C(F)(F)F)c4)ccc32)ccn1,76%,25.5%,73.9%,77.7%,-2.7% (active),88.3%,-3.1% (active),30.6%,84.3%,62.4%,43.2%,25.1%,85.9%,81.1%,50.3%,18%,24.6%,38.7%,36.1%,82.2%
COc1cc(C(=O)/C=C/c2ccc(OCCCCCC[P+](c3ccccc3)(c3ccccc3)c3ccccc3)cc2)cc(OC)c1OC,-1.64% (active),0.54% (active),-37.9% (active),-15.1% (active),-47.3% (active),-6.6% (active),-23.4% (active),-86.2% (active),-21.4% (active),-55.8% (active),-54.7% (active),-14.1% (active),-11.1% (active),-73.3% (active),-100% (active),-54.9% (active),-100% (active),-80.3% (active),-100% (active),-60.4% (active)
Cc1ccccc1C(=O)NN,120%,104%,106%,126%,118%,120%,106%,114%,103%,107%,106%,98.9%,91.1%,105%,104%,92.8%,119%,101%,109%,115%
COc1cccc(Oc2ccccc2NC(=O)CNC(=O)c2cccc3ccccc23)c1,5.14% [5 µM] (active),11.8% [5 µM],51.3% [5 µM],7.29% [5 µM] (active),52.4% [5 µM],34.6% [5 µM],14.6% [5 µM],-7.85% [5 µM] (active),83.6% [5 µM],-6.36% [5 µM] (active),17.8% [5 µM],6.01% [5 µM] (active),28% [5 µM],41.7% [5 µM],23.2% [5 µM],26.2% [5 µM],11.7% [5 µM],16.1% [5 µM],26.1% [5 µM],57.5% [5 µM]
c1ccc(-c2nc3nonc3nc2-c2ccccc2)cc1,68.2%,52.4%,55.4%,43.9%,51.1%,62.9%,72.3%,79.1%,63.3%,84.9%,68.3%,82.7%,65.4%,77.8%,58.3%,46.5%,63.8%,58.7%,56%,90.3%
Cc1ccc(C(=O)NN2C(=O)CSC2c2ccc(Cl)cc2)cn1 (stereo not given),125%,89.8%,140%,88.8%,95.2%,101%,66.9%,101%,110%,97.8%,90.1%,105%,95.8%,85.6%,93.3%,87.5%,99.2%,93.5%,97.4%,90.8%
O=C(Cc1ccc(F)c(Cl)c1)Nc1cc(C2(C(F)(F)F)CC2)nn1Cc1ccccc1,89.8%,77.1%,60.4%,14.1%,-23.5% (active),17.1%,24.8%,50.6%,91.1%,70.8%,93.9%,18%,-21.6% (active),9.43% (active),24.3%,86.8%,83.6%,65.9%,86.3%,98%
O=C(N/N=C/[C@@H](O)[C@H](O)[C@H](O)CO)c1ccc(NC(=O)c2cccnc2)cc1,112%,103%,110%,102%,109%,98.5%,101%,103%,100%,106%,103%,105%,90.3%,98.7%,101%,101%,106%,99.5%,101%,103%
O=C(Nc1nc2ccc(F)cc2s1)c1cccnc1Nc1ccc(Cl)cc1Cl,30%,4.08% (active),-15.9% (active),34.5%,44.4%,28.9%,4.3% (active),43.1%,28.1%,37%,16.9%,7.92% (active),34.7%,20.2%,15.8%,3.63% (active),-2.74% (active),20.1%,32.5%,37.8%
CCN(CC)Cc1cc(Nc2c3ccc(Cl)cc3nc3ccc(OC)cc23)ccc1O,62.6%,3.14% (active),112%,45.7%,-12.6% (active),43.9%,72.5%,58.7%,-39.4% (active),-67.5% (active),34.1%,11.8%,103%,57.2%,57%,78%,85.5%,103%,24.9%,-5.73% (active)
CN(C)CCCNc1nc2ccccc2c2c(=O)c3cc(F)ccc3sc12,26.2%,-27% (active),81.6%,-29.6% (active),48.4%,52.5%,78.2%,27.3%,84.9%,-64.1% (active),17.7%,4.32% (active),65.6%,68.4%,28.5%,50.2%,72.6%,-53.8% (active),-95% (active),-42.4% (active)
